Screening data: PubChem, National Center for Advancing Translational Sciences (NCATS)
Hits are enriched below; roughly 1.1% of the tested compounds scored in any of these assays.
GPT2 inhibitor – Primary qHTS assay for inhibitors of Glutamate pyruvate transaminase 2 (GPT2); Recombinant GPT2, coupled pyruvate oxidase/HRP Amplex Red fluorescence; Alanine aminotransferase 2 (Homo sapiens), Q8TD30; actives 0.25% (n = 100,000); Potency, µM (highest dose often 57.7 µM), most hits filed as inhibitors; AID 1671188, 2021; note: nearly all actives have a fitted effect of over 60% in size
Target sequence (Q8TD30 whole entry, looked up): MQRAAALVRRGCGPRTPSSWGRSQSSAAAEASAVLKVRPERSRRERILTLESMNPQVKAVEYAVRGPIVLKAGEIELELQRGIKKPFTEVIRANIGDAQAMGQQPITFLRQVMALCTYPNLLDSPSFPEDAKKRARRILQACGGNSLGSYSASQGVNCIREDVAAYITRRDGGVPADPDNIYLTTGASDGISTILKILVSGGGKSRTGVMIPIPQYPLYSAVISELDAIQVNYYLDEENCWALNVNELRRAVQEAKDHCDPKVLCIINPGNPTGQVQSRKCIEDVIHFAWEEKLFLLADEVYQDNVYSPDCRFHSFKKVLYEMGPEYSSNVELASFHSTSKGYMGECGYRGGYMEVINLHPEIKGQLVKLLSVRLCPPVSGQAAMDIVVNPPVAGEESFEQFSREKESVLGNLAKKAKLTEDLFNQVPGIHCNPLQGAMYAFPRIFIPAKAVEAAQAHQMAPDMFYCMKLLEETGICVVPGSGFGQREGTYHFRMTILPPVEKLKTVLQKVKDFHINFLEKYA
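Recombinant GPT2 (10ng/uL) with 250uM a-KG and 2mM L-alanine, 30 min at room temperature, in HEPES pH 7.5 buffer. Pyruvate detected by pyruvate oxidase/HRP/Amplex Red fluorescence after 30 min in the dark; AOA (50uM) as positive control.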
SNCA viab count – GF-AFC viability counterscreen for inhibitors of alpha-synuclein gene (SNCA) expression | HEK-293-SNCA-luc viability, GF-AFC fluorescence, 24 h | Potency, µM (titrated, usually from 57.1 µM), most hits filed as cytotoxic | actives 0.12% (n = 150,000); note: nearly all actives have a fitted effect of over 30% in size
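Cytotoxicity counterscreen: after 24 h compound treatment of genome-edited SNCA-luciferase HEK-293 cells, live-cell protease substrate GF-AFC read by fluorescence after 30 min; activity scaled between DMSO (0%) and medium-only (-100%), curves Hill-fitted.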
SNCA expr inhib – Primary qHTS assay for inhibitors of alpha-synuclein gene (SNCA) expression. Potency, µM (titrated, usually from 57.2 µM), most hits filed as inhibitors. HEK-293 SNCA-luciferase knock-in, luminescence, 24 h. actives 0.17% (n = 140,000); note: nearly all actives have a fitted effect of over 45% in size
IP6K1 inh – Primary qHTS assay for small molecule inhibitors of Inositol hexaphosphate kinase 1 (IP6K1); activity change, % (series mostly up to about 58 µM); IP6K1 kinase, ADP-Glo luminescence, 2 h; stronger effect = lower value; AID 1645851, 2021; Inositol hexakisphosphate kinase 1 (Homo sapiens), Q92551; actives 0.81% (n = 140,000); in the data active = activity change below about -25%
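ADP-Glo luminescence measures ADP made by human IP6K1 during a 2 h RT reaction with ATP/IP6 (mix at 1.3 mM/130 uM); top library doses 57.5 and 19.1 uM final.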
IP6K1 conf – Confirmatory qHTS assay for small molecule inhibitors of Inositol hexaphosphate kinase 1 (IP6K1) | AID 1645852, 2021 | actives 13% (n = 1,200) | recombinant IP6K1 kinase, ADP-Glo luminescence, 2 h | shares compounds with IP6K1 inh | Potency, µM (top dose mostly 49 µM), usual class: inhibitors; note: nearly all actives have a fitted effect of over 65% in size
Numbers stand for hits; . = inactive; ? = inconclusive; / = no result shown; ! = a repeat was not active; [ ] = another dose, or the depositor's remark. Unless noted, calls come from the whole dose curve; as a rule, active = well fitted curve in the direction sought with a large enough effect; inconclusive = small, poorly fitted or top-dose-only effect, or another doubt; inactive = no such curve, though single readings can be large; an effect the other way counts as inactive or inconclusive.

SMILES | GPT2 inhibitor | SNCA viab count | SNCA expr inhib | IP6K1 inh | IP6K1 conf
COCCNC(=O)c1cc(-c2cccc(C(F)(F)F)c2)nc2c1cnn2C | . | . | . | . | /
O=C(Cc1ccc(Cl)cc1)N1CCN(C(=O)c2nc3cccnc3n(C3CC3)c2=O)CC1 | . | . | . | . | /
COc1ccc(-c2nc(-c3c(C)noc3C)cc3cc(CN(C)C)oc23)cn1 | . | . | . | -49 | ?
CC(C)c1cc(-c2n[nH]c(=O)n2-c2ccc3c(ccn3C)c2)c(O)cc1O | . | . | ? | -43 | 9.2µM
Cc1ccc2c(c1)[C@@H]1[C@H](CO2)CN(CCC#N)C(=O)CCN1[S+](=O)([O-])c1ccccc1 | / | / | / | . | /
Cc1cc(Nc2cccc(Cl)c2)nc2ccc(NC(=O)c3cccnc3)cc12 | / | ? | ? | . | /
CCC(=O)N1CCCN(c2ccnc3ccnn23)CC1 | . | . | . | . | /
CSc1ccc(-c2cccc(C(=O)NCC(=O)N3CCN(c4ncccn4)CC3)c2)cc1 | . | . | . | . | /
COCC(=O)Nc1ccc2c(c1)CN(Cc1cccc(OC)c1OC)CCO2 | . | . | . | . | /
CC(=O)N1CCN(c2ccc3nnc(C)n3n2)CC1 | / | / | / | . | /
NC(=O)Cc1c[nH]c2ncc(-c3ccccc3F)cc12 | ? | . | . | -38 | ?
Cc1ccc(-c2nnn3c2nc(N2CCC(C)CC2)c2ccccc23)cc1 | / | . | . | -29 | .
CN1CCc2c(sc3c2C(=O)NC(c2ccc(OC(=O)c4ccc(Cl)cc4)cc2)N3)C1 (stereo unspecified) | / | . | . | . | /
CCOC(=O)c1ccc(NC(=O)c2csc3c2CCCC3)cc1 | / | . | . | -33 | ?
O=C(O)c1ccc(-c2c[nH]c3ncc(-c4ccccc4)cc23)cc1C1CCCC1 | . | . | ? | / | ?
COc1cncc(-c2cc(C(=O)NCc3cccnc3)c3c(c2)N(C)CCO3)c1 | ? | . | ? | -28 | ?
Cc1nn(-c2ccccc2)c2sc(C(=O)Nc3cccc(O)c3)cc12 | / | ? | ? | -27 | ?
Oc1cccc(-c2nc(N3CCOCC3)c3oc4ncccc4c3n2)c1 | . | . | ? | / | ?
CCN(CC)CCNC(=O)c1c(C)[nH]c(/C=C2\C(=O)Nc3ccc(Cl)cc32)c1C | / | / | / | / | .
Cn1nccc1Nc1nccc(-c2ccn([C@H](CO)c3ccc(Cl)c(F)c3)c(=O)c2)n1 | . | . | / | -36 | 8.2µM
CCCNC(=O)NC[C@@H]1C=C(C)[C@H](Cc2nc3ccc(C(=O)OC)cc3[nH]2)C[C@H]1C(C)C | . | . | . | . | /
COc1cccc(CNC(=O)c2ccc3nc(-c4ccncc4)oc3c2)c1 | . | . | . | . | /
COc1ccc(-c2cnc3[nH]cc(CC(=O)Nc4ccncc4)c3c2)cc1 | . | . | . | -39 | ?
COc1cccc(CN2CC3(C2)C(=O)N(Cc2cccc(Cl)c2)C(=O)[C@@H]2C[C@@H](O)CN23)c1 | . | . | . | . | /
COc1ccc(C(=O)N2CCC3(C2)C(=O)N(CCc2ccccc2)c2ccccc23)cc1 (stereo unspecified) | . | ? | . | . | /
SMILES | GPT2 inhibitor | SNCA viab count | SNCA expr inhib | IP6K1 inh | IP6K1 conf
CC(Oc1ccccc1)C(=O)Nc1ccccc1C(=O)OCc1cc(=O)n2nc(C3CC3)sc2n1 (stereo unspecified) | / | . | . | -27 | .
O=C(Nc1ncc(-c2cc(C(F)F)nn2-c2c(Cl)cccc2Cl)s1)C1CC1 | ? | ? | ? | . | /
NC[C@H](O)c1ccc(O)c(O)c1 | 10µM! | . | . | -70 | .
COCCCNC(=O)c1ccc2nnc(CC3CC3)n2c1 | . | . | . | . | /
CC(C)CCC1=NC2(CCN(C(=O)CCN3CCCCC3=O)CC2)C(=O)N1 | .[11.5 µM] | . | . | -35 | .
CCCc1nnc(C[C@@H]2C[C@@H](C(C)C)[C@H](CNCc3cccnc3)C=C2C)o1 | . | . | ? | . | /
CC(C)NC(=O)C1CCCN(Cc2cccc(-c3cccs3)c2)C1 (stereo unspecified) | / | / | / | . | /
C=CCCC(CN1CCCOCC1)Oc1ncc(C)c(N(C)C)n1 (stereo unspecified) | . | . | . | . | /
Cc1ccc(CNC(=O)c2c(Nc3ccccc3C)sc(C(=O)c3ccc(F)cc3)c2N)cc1 | / | ? | ? | -26 | .
O=C(Cc1cccc(Cl)c1)NC1CCN(C(=O)c2ccc(-c3cncnc3)cc2)CC1 | . | .[12.5 µM] | . | . | /
Cc1ccc(C)c(N2CCN(C(=O)c3c4c(nc5ccccc35)C(=O)N(C3CCCCC3)C4)CC2)c1 | / | . | . | -31 | .
N#Cc1cccc(NC(=O)c2cc3c(s2)-c2ccc(Cl)cc2SC3)c1 | / | . | . | -50 | .
Cc1ccc2c(n1)OC(COc1ccccc1)CN(Cc1cccc(F)c1)C2=O (stereo unspecified) | . | . | ? | . | /
O=C(Nc1ccccc1F)c1ccc(-c2ccccc2)s1 | / | . | . | -30 | .
COCC(=O)n1nc(-c2ccco2)nc1NCc1ccccc1Cl | / | . | . | . | /
CCOC(=O)N1CCC2(CC1)N=C(CCC(C)C)NC2=O | . | . | ? | . | /
O=C(Cc1c[nH]c2ncc(-c3ccccc3)cc12)N1CCCC1 | . | . | . | . | /
COc1ccc(-c2cn3cc(C(=O)N4CCOCC4)nc3s2)cc1 | . | . | . | . | /
COC(=O)c1cccnc1-n1c(=O)c2cccnc2n(CC(=O)Nc2c(C)cc(C)cc2C)c1=O | / | . | . | . | /
O=C(Cc1ccc(Cl)cc1)NC1CCN(CCn2nc3n(c2=O)CCCC3)C1 (stereo unspecified) | / | / | / | . | /
COc1ccc(-c2coc3cc(O)cc(O)c3c2=O)cc1 | . | . | ? | / | /
Cc1cc(Nc2nc(N[C@@H](C)c3ncc(F)cn3)ncc2Cl)n[nH]1 | . | ? | ? | . | .
COc1cc(/C=C2\C(=O)Nc3ccccc32)ccc1O | / | / | / | / | 10µM
COCCN1CCCCCC(O)c2cc(C(=O)N3CCN(c4ccccc4F)CC3)ccc21 (stereo unspecified) | . | . | ? | . | /
O=C(Cn1c(=O)oc2cc(Cl)ccc21)Nc1cccc(C(F)(F)F)c1 | / | . | ? | -28 | .
O=C(c1ccccc1)n1nc(-c2ccco2)nc1NCc1ccccc1Cl | / | . | . | -31 | .
COc1ccccc1-c1nc(-c2c(C)noc2C)cc2cc(CN(C)C)oc12 | . | . | . | . | /
O=C1C(N2CCN(Cc3ccc[nH]3)CC2)CCN1Cc1ccccn1 (stereo unspecified) | ? | . | . | . | .
CNC(=O)[C@H]1CN(C(=O)OCc2ccccc2)[C@]2(C)C(=O)N(CCOC)c3ccccc3[C@H]12 | . | . | . | . | /
COc1ccc(NC(=O)N2CCc3c(C(=O)N(C)C)cccc32)cc1 | . | . | ? | . | /
